The nature of assay [1]: NCI Yeast Anticancer Drug Screen. Data for the rad50 strain (AID 155).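 Note: 0% = growth of vehicle-only cultures of the same strain.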 As to conditions: S. cerevisiae rad50 strain growth inhibition, stronger effect = higher value. In a few lines:
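Genetically altered yeast (DNA repair pathway); compound treatment; growth inhibition vs vehicle ctrl.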

Assay [2] can be described thus: NCI Yeast Anticancer Drug Screen. Data for the mec2-1 strain (AID 157). As to conditions: S. cerevisiae mec2-1 strain, stronger effect = higher value. In a few lines:
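mec2-1 yeast strain, carrying an alteration in DNA damage repair or cell cycle control, was exposed to compounds; growth inhibition was measured relative to vehicle-treated controls.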

Assay [3] is described as follows: NCI Yeast Anticancer Drug Screen. Data for the sgs1 mgt1 strain (AID 161).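 Note: 0% = growth of cultures given vehicle only.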 As to conditions: S. cerevisiae sgs1 mgt1 strain, stronger effect = higher value. In outline: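 Yeast cells carrying a defined DNA-repair defect were exposed to test compounds. Growth inhibition was measured relative to vehicle-treated controls.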
Assay [4] is described as follows: NCI Yeast Anticancer Drug Screen. Data for the cln2 rad14 strain (AID 165).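 Note: 0% = growth equal to vehicle treated cultures.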 As to conditions: S. cerevisiae cln2 rad14 strain, stronger effect = higher value. In outline: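 Yeast carrying cln2 and rad14 alterations (cell cycle control and DNA damage repair) were exposed to compounds. Growth inhibition was measured against vehicle-treated controls.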
Assay [5] in a line: NCI Yeast Anticancer Drug Screen. Data for the bub3 strain (AID 167). Conditions: S. cerevisiae bub3 mutant strain, stronger effect = higher value. In outline:
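Yeast carrying a defined mutation is treated with each compound, and growth is compared with that of vehicle-exposed cells to give inhibition.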

Assay [6] is described as follows: NCI Yeast Anticancer Drug Screen. Data for the mlh1 rad18 strain (AID 175). As to conditions: S. cerevisiae mlh1 rad18 strain growth inhibition, stronger effect = higher value. In outline:
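Growth inhibition of the yeast strain was measured after compound exposure and expressed relative to vehicle-treated controls. The strain carries defined defects in DNA damage repair.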

Where [7] appears, read: at 5.0 µM (retest, dose inferred, filed as 0.5).
The mark [8] stands for this setting: at 50.0 µM (retest, dose inferred, filed as 5.0).

Structures are written as SMILES. Compounds without any hit were thinned out: in the full panel of roughly 79,000, 15% have a hit. Unmarked numbers belong to inactive results. Activity calls are given as the source filed them. Cut-off read from the data, not from the text of the source: active = growth inhibition above about 70%; inactive = the rest.

Turning to `S=C(NC(=S)Nc1ccc(Cl)cc1)Nc1ccc(Cl)cc1`, the growth inhibition in assay [1] (setting [7]) is 4%; in assay [1] (setting [8]) it was -4%; in assay [1] (at 50.0 µM), 68%; in assay [2] (setting [7]), 1%; in assay [2] (setting [8]), 2%; in assay [2] (at 50.0 µM), 61.9%. Besides, the growth inhibition is 5% in assay [3] (setting [7]); 8% in assay [3] (setting [8]); 72.1% (active) in assay [3] (at 50.0 µM); -9% in assay [4] (setting [7]); -8% in assay [4] (setting [8]); 50.8% in assay [4] (at 50.0 µM). Besides, the growth inhibition is -4% in assay [5] (setting [7]); 2% in assay [5] (setting [8]); 77.6% (active) in assay [5] (at 50.0 µM); 20% in assay [6] (setting [7]); 10% in assay [6] (setting [8]); 78.7% (active) in assay [6] (at 50.0 µM).

For `O=S=C(c1ccccc1)N(Cc1ccccc1)Cc1ccccc1`, the growth inhibition in assay [1] (setting [7]) was -1%; in assay [1] (setting [8]), 94% (active); in assay [1] (at 50.0 µM), 96% (active); in assay [2] (setting [7]) it was -1%; in assay [2] (setting [8]), 95% (active); in assay [2] (at 50.0 µM) it was 96.2% (active). For the same compound, the growth inhibition in assay [3] (setting [7]) is 0%; in assay [3] (setting [8]) it was 98% (active); in assay [3] (at 50.0 µM) it was 96.7% (active); in assay [4] (setting [7]), 10%; in assay [4] (setting [8]), 90% (active); in assay [4] (at 50.0 µM), 69.7%. Further, the growth inhibition in assay [5] (setting [7]) is 22%; in assay [5] (setting [8]) it was 93% (active); in assay [5] (at 50.0 µM) it was 96.8% (active); in assay [6] (setting [7]) it was 1%; in assay [6] (setting [8]), 95% (active); in assay [6] (at 50.0 µM), 94.2% (active).

Turning to `CCCCCCCCCCCCOC(=O)C[n+]1cccc(C(=O)Nc2ccc(Cl)cc2)c1`, the growth inhibition in assay [1] (setting [7]) is 76% (active); in assay [1] (setting [8]), 98% (active); in assay [1] (at 50.0 µM) it was 98.8% (active); in assay [2] (setting [7]) it was 56%; in assay [2] (setting [8]), 99% (active); in assay [2] (at 50.0 µM), 99.2% (active). Also, the growth inhibition is 60% in assay [3] (setting [7]); 98% (active) in assay [3] (setting [8]); 99% (active) in assay [3] (at 50.0 µM); 53% in assay [4] (setting [7]); 99% (active) in assay [4] (setting [8]); 100% (active) in assay [4] (at 50.0 µM). Further, the growth inhibition is 85% (active) in assay [5] (setting [7]); 99% (active) in assay [5] (setting [8]); 98.8% (active) in assay [5] (at 50.0 µM); 88% (active) in assay [6] (setting [7]); 99% (active) in assay [6] (setting [8]); 98.4% (active) in assay [6] (at 50.0 µM).

With `NC(=O)NN=C1CSSC1`, the growth inhibition in assay [1] (setting [7]) is 7%; in assay [1] (setting [8]), 48%; in assay [1] (at 50.0 µM) it was 96.2% (active); in assay [2] (setting [7]), 4%; in assay [2] (setting [8]), 23%; in assay [2] (at 50.0 µM), 76.5% (active). The growth inhibition in assay [3] (setting [7]) was 3%; in assay [3] (setting [8]), 34%; in assay [3] (at 50.0 µM), 58%; in assay [4] (setting [7]), -9%; in assay [4] (setting [8]), -6%; in assay [4] (at 50.0 µM) it was -3.8%. The growth inhibition in assay [5] (setting [7]) is 1%; in assay [5] (setting [8]), 2%; in assay [5] (at 50.0 µM), 77.8% (active); in assay [6] (setting [7]), -1%; in assay [6] (setting [8]), 72% (active); in assay [6] (at 50.0 µM) it was 94.2% (active).

Turning to `CC(=O)O[C@H]1CC[C@]2(C)C3=CC[C@]4(C)[C@@H](C(C)=O)CC[C@H]4[C@@]34C=C[C@]2(C1)C1C(=O)OC(=O)C14` (some centres not stated), the growth inhibition in assay [1] (setting [7]) is 2%; in assay [1] (setting [8]), 2%; in assay [1] (at 50.0 µM), 58.2%; in assay [2] (setting [7]), 2%; in assay [2] (setting [8]), 6%; in assay [2] (at 50.0 µM), 20.7%. The growth inhibition in assay [3] (setting [7]) was 1%; in assay [3] (setting [8]) it was 7%; in assay [3] (at 50.0 µM), 29.4%; in assay [4] (setting [7]), 4%; in assay [4] (setting [8]), 4%; in assay [4] (at 50.0 µM), -24%. The growth inhibition in assay [5] (setting [7]) was 3%; in assay [5] (setting [8]) it was 4%; in assay [5] (at 50.0 µM) it was 56.9%; in assay [6] (setting [7]), -20%; in assay [6] (setting [8]), -26%; in assay [6] (at 50.0 µM) it was 70.8% (active).

In the case of `COC(=O)c1nc2ccc([N+](=O)[O-])cc2n1O`, the growth inhibition in assay [1] (setting [7]) was -154%; in assay [1] (setting [8]), -155%; in assay [1] (at 50.0 µM), 2.25%; in assay [2] (setting [7]), -54%; in assay [2] (setting [8]), -59%; in assay [2] (at 50.0 µM), 19.8%. Also, the growth inhibition in assay [3] (setting [7]) is -60%; in assay [3] (setting [8]), -70%; in assay [3] (at 50.0 µM), 2.95%; in assay [4] (setting [7]), -53%; in assay [4] (setting [8]), -60%; in assay [4] (at 50.0 µM), 36%. Also, the growth inhibition in assay [5] (setting [7]) was -68%; in assay [5] (setting [8]), -80%; in assay [5] (at 50.0 µM), 4.8%; in assay [6] (setting [7]) it was -116%; in assay [6] (setting [8]), -111%; in assay [6] (at 50.0 µM), 4.3%.

With `CCNC(=S)NNC(=S)NNc1ccccc1`, the growth inhibition was 52% in assay [1] (setting [7]); 98% (active) in assay [1] (setting [8]); 41.3% in assay [1] (at 50.0 µM); 63% in assay [2] (setting [7]); 100% (active) in assay [2] (setting [8]); 38.5% in assay [2] (at 50.0 µM). Besides, the growth inhibition is 31% in assay [3] (setting [7]); 70% (active) in assay [3] (setting [8]); 66.8% in assay [3] (at 50.0 µM); 45% in assay [4] (setting [7]); 63% in assay [4] (setting [8]); 3.85% in assay [4] (at 50.0 µM). Moreover, the growth inhibition in assay [5] (setting [7]) was 36%; in assay [5] (setting [8]), 77% (active); in assay [5] (at 50.0 µM), 60.5%; in assay [6] (setting [7]) it was 47%; in assay [6] (setting [8]) it was 100% (active); in assay [6] (at 50.0 µM) it was 38.5%.

As to `FC(F)(F)c1nc(S)cc(=S)[nH]1`, the growth inhibition was 1% in assay [1] (setting [7]); 13% in assay [1] (setting [8]); -21.2% in assay [1] (at 50.0 µM); 4% in assay [2] (setting [7]); 17% in assay [2] (setting [8]); 24.9% in assay [2] (at 50.0 µM). In addition, the growth inhibition in assay [3] (setting [7]) was 7%; in assay [3] (setting [8]) it was 26%; in assay [3] (at 50.0 µM), -5.45%; in assay [4] (setting [7]), -2%; in assay [4] (setting [8]) it was 22%; in assay [4] (at 50.0 µM), 54%. Besides, the growth inhibition in assay [5] (setting [7]) is -2%; in assay [5] (setting [8]), 31%; in assay [5] (at 50.0 µM), 58.3%; in assay [6] (setting [7]) it was -4%; in assay [6] (setting [8]), 10%; in assay [6] (at 50.0 µM) it was -30%.

On to `S=c1[nH]c2ccc(Cl)cc2s1`, for which the growth inhibition in assay [1] (setting [7]) was -22%; in assay [1] (setting [8]), 54%; in assay [1] (at 50.0 µM), 72.9% (active); in assay [2] (setting [7]), -2%; in assay [2] (setting [8]), 69%; in assay [2] (at 50.0 µM), 65.8%. For the same compound, the growth inhibition in assay [3] (setting [7]) was -13%; in assay [3] (setting [8]), 92% (active); in assay [3] (at 50.0 µM), 82.2% (active); in assay [4] (setting [7]), -60%; in assay [4] (setting [8]), 31%; in assay [4] (at 50.0 µM) it was 83.8% (active). The growth inhibition was -19% in assay [5] (setting [7]); 77% (active) in assay [5] (setting [8]); 42% in assay [5] (at 50.0 µM); -19% in assay [6] (setting [7]); 91% (active) in assay [6] (setting [8]); 87.2% (active) in assay [6] (at 50.0 µM).

For the origin of these results see PubChem BioAssay (NCI).
